Experimental data taken from the supplement of paper PMC10849652.
The full data set covers some 7,900 targets. This sample favours those with a hit. About 0.6% of all pairs of compound and target were hits.

The targets below were run with CCN(CC)Cc1ccc2cc(COC(=O)Nc3ccc(C(=O)NO)cc3)ccc2c1 [givinostat] (assay: log2 fold change, soluble protein after heating vs DMSO (PISA); higher = thermal stabilisation; K562 cells, 10 uM, 30 min; active = over 0.2 and 3.5 SD of the protein, either way, in both replicates (recomputed)).
Method in brief: (§1)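 K562 cells at 2×10^6 cells/mL were exposed to 10 μM compound for 30 min, then aliquots were heated for 3 min across 48°C-58°C, pooled, and extracted in PBS containing 0.5% NP-40 at 4°C. The supernatant after 21,000xg for 90 min was taken as soluble protein and measured by TMTpro 16plex LC-MS/MS with channel sums equalised. Thermal stability is reported relative to control samples, with values from duplicates. Fold changes are given on a log2 scale.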

Sequence of UniProt Q9H0E9 (Q9H0E9 whole entry, looked up): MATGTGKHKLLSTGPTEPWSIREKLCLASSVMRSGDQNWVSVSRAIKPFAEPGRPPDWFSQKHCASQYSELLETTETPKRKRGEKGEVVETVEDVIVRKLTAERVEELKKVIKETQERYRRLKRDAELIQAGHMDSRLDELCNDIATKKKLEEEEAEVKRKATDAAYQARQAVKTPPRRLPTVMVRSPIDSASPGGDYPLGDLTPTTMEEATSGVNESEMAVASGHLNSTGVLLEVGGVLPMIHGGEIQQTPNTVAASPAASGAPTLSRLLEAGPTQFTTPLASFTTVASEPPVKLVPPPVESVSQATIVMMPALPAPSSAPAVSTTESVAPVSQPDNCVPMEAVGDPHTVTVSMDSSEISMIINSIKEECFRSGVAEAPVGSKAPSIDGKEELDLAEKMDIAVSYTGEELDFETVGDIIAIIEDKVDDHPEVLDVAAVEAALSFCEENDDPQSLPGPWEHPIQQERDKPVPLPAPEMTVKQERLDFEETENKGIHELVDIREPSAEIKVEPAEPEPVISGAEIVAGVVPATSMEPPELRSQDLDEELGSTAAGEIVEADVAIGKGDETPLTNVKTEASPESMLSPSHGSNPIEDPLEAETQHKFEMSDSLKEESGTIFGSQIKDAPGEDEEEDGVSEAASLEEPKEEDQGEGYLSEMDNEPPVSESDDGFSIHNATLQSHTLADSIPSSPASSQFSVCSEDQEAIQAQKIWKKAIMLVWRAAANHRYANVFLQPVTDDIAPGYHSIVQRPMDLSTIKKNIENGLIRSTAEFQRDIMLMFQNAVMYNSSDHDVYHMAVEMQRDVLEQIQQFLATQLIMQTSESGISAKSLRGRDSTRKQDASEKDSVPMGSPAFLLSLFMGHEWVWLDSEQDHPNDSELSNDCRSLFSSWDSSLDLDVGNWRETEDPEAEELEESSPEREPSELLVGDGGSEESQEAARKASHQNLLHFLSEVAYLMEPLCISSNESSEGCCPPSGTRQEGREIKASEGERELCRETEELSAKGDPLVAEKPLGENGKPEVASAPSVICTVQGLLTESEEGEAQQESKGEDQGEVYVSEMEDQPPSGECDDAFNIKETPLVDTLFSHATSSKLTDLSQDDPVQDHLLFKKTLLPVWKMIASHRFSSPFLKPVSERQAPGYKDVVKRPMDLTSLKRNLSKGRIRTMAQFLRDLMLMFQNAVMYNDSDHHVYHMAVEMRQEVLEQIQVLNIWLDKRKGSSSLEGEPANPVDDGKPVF
Sequence of UniProt Q9NWX5 (Q9NWX5 whole entry, looked up): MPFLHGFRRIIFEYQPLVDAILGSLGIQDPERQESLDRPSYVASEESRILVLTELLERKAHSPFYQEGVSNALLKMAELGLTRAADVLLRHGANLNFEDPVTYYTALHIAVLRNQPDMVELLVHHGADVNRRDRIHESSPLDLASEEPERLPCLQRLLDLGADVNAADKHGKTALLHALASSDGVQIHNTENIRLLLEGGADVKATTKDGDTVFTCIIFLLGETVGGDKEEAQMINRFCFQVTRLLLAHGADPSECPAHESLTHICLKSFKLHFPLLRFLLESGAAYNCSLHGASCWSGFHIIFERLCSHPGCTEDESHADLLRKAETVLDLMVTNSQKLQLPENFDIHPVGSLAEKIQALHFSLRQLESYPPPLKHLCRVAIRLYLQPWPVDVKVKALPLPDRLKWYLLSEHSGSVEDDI
Sequence of UniProt Q8N6H7 (Q8N6H7 whole entry, looked up): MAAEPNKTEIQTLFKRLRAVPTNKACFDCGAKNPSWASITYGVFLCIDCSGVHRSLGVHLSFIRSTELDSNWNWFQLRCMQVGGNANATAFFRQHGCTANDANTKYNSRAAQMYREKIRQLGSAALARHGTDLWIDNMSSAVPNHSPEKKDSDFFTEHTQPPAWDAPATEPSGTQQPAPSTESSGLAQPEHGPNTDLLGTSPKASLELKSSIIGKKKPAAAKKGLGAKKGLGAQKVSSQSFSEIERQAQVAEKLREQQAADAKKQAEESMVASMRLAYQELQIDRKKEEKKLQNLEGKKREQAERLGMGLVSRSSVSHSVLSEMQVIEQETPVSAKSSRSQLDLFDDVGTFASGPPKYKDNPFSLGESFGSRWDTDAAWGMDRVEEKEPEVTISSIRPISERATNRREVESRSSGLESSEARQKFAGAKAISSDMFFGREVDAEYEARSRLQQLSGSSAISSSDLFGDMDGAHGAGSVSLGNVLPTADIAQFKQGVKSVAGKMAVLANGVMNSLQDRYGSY
Sequence of UniProt Q8N5I2 (Q8N5I2 whole entry, looked up): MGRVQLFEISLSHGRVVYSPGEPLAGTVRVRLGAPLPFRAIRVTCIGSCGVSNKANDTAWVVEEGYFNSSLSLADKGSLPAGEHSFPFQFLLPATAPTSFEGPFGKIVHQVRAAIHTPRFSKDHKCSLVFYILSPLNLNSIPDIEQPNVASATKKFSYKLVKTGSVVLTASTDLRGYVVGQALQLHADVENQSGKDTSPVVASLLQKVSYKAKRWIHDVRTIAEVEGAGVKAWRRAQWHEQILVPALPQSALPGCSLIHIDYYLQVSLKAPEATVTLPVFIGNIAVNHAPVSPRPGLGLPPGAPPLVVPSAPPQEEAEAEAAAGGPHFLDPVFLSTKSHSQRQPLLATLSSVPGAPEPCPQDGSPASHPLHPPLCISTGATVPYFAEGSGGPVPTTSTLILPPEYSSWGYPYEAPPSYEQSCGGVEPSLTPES
Sequence of UniProt Q8WV93 (Q8WV93 whole entry, looked up): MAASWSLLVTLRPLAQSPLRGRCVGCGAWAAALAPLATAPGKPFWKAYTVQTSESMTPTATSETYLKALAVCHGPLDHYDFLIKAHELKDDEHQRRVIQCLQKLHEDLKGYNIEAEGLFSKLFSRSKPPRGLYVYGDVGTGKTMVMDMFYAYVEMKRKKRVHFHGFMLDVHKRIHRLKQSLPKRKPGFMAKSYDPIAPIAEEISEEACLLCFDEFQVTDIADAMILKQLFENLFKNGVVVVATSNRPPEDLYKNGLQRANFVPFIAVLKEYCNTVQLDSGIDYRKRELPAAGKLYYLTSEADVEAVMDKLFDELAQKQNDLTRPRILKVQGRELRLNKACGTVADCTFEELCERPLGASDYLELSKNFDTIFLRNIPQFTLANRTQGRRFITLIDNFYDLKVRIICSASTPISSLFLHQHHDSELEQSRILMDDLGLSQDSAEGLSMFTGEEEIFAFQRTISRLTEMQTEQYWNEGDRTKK
Sequence of UniProt P00966 (P00966 whole entry, looked up): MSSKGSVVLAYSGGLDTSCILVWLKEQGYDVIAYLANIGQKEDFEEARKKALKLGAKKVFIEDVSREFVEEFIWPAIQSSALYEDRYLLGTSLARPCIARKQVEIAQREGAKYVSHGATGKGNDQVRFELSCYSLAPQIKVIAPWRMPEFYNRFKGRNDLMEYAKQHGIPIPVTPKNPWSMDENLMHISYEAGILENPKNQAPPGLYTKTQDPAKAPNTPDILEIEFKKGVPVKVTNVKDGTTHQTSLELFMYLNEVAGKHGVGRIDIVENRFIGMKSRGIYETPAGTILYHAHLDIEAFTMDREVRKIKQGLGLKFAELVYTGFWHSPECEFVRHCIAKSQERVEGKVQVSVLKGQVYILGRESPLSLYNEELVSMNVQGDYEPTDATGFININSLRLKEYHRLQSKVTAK
Sequence of UniProt Q9HC16 (Q9HC16 whole entry, looked up): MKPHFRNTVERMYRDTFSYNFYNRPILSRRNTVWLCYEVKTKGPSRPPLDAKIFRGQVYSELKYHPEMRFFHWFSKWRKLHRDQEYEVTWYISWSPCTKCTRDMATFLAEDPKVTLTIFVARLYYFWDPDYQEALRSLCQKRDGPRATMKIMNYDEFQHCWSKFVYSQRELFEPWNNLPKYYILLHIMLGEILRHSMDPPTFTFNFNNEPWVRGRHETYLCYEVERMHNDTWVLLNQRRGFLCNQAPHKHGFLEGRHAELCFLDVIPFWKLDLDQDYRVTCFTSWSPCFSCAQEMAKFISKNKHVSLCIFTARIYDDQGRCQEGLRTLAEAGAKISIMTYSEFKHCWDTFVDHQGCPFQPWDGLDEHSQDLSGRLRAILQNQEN
Sequence of UniProt P98171 (P98171 whole entry, looked up): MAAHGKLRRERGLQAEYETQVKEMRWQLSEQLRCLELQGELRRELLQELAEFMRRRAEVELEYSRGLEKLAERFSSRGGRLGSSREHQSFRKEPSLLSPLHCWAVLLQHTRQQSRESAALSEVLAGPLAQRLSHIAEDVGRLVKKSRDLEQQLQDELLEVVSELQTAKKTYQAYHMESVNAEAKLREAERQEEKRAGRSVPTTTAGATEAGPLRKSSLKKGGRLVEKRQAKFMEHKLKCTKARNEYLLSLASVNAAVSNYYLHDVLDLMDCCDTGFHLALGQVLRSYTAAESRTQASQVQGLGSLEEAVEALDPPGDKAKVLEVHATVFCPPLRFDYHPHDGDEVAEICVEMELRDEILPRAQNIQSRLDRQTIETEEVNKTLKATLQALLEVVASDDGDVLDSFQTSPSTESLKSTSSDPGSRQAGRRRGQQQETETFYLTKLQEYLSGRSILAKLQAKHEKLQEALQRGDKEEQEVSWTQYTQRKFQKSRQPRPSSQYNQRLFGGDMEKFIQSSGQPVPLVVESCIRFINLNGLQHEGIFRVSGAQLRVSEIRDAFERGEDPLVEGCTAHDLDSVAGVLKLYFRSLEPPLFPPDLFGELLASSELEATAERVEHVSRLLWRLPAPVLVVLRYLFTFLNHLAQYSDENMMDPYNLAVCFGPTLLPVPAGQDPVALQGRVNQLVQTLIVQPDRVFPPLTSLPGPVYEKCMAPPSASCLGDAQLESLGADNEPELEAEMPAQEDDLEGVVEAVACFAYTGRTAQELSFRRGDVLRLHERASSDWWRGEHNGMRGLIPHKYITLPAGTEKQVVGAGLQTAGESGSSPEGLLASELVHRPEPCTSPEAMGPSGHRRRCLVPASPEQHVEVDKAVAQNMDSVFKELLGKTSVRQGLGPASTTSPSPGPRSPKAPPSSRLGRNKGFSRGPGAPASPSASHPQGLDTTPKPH
Sequence of UniProt P55008 (P55008 whole entry, looked up): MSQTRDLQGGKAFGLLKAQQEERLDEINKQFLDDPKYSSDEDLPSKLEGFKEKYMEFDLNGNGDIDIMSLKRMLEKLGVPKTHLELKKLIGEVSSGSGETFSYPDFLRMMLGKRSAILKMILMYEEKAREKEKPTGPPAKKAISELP

Target	log2 fold change
ABHD17A isoform 2 (UniProt Q96GS6)	-0.313 (inactive)
AASDH (UniProt Q4L235)	0.033 (inactive)
ARFGAP2 (UniProt Q8N6H7)	0.06 (inactive)
ACTBL2 (UniProt Q562R1)	-0.342 (inactive)
AMD1 (UniProt P17707)	0.07 (inactive)
BRD4 (UniProt O60885)	-0.252 (inactive)
ADPRH (UniProt P54922)	0.025 (inactive)
BDH2 (UniProt Q9BUT1)	-0.033 (inactive)
ANXA5 (UniProt P08758)	0.033 (inactive)
BTBD6 (UniProt Q96KE9)	0.358 (inactive)
BYSL (UniProt Q13895)	0.167 (inactive)
ARRDC1 (UniProt Q8N5I2)	0.136 (inactive)
BRIP1 (UniProt Q9BX63)	0.004 (inactive)
ADAM15 (UniProt Q13444)	0.308 (inactive)
ABCA3 (UniProt Q99758)	0.059 (inactive)
AFG1L (UniProt Q8WV93)	0.013 (inactive)
BRD8 isoform 2 (UniProt Q9H0E9)	-0.126 (inactive)

Target	log2 fold change
ASS1 (UniProt P00966)	0.031 (inactive)
APOBEC3G (UniProt Q9HC16)	0.129 (inactive)
ATF7 isoform 6 (UniProt P17544)	-0.131 (inactive)
AIFM2 (UniProt Q9BRQ8)	0.011 (inactive)
ASB6 (UniProt Q9NWX5)	0.108 (inactive)
APAF1 (UniProt O14727)	0.395 (active)
AIF1 (UniProt P55008)	-0.057 (inactive)
ALKBH4 (UniProt Q9NXW9)	-0.05 (inactive)
BRD3 (UniProt Q15059)	-0.842 (active)
ARHGAP4 isoform 2 (UniProt P98171)	0.034 (inactive)
ALDH9A1 (UniProt P49189)	0.058 (inactive)
ALDH6A1 (UniProt Q02252)	-0.017 (inactive)
APOH (UniProt P02749)	0.046 (inactive)
AGAP3 isoform 4 (UniProt Q96P47)	0.113 (inactive)
ANK2 (UniProt Q01484)	-0.047 (inactive)
AAMP (UniProt Q13685)	0.033 (inactive)

The targets below were run with CCN(CCCOc1ccc2c(Nc3cc(CC(=O)Nc4cccc(F)c4)[nH]n3)ncnc2c1)CCOP(=O)(O)O [barasertib] in the same assay as above.
Method in brief: as §1

Target	log2 fold change
ABHD17A isoform 2 (UniProt Q96GS6)	0.016 (inactive)
AASDH (UniProt Q4L235)	0.09 (inactive)
ARFGAP2 (UniProt Q8N6H7)	0.066 (inactive)
ACTBL2 (UniProt Q562R1)	0.161 (inactive)
AMD1 (UniProt P17707)	0.016 (inactive)
BRD4 (UniProt O60885)	0.021 (inactive)
ADPRH (UniProt P54922)	-0.036 (inactive)
BDH2 (UniProt Q9BUT1)	-0.019 (inactive)
ANXA5 (UniProt P08758)	0.034 (inactive)
BTBD6 (UniProt Q96KE9)	-0.017 (inactive)
BYSL (UniProt Q13895)	0.014 (inactive)
ALDH2 isoform 2 (UniProt P05091)	0.099 (inactive)
ARRDC1 (UniProt Q8N5I2)	-0.179 (inactive)
BRIP1 (UniProt Q9BX63)	-0.162 (inactive)
ADAM15 (UniProt Q13444)	-0.043 (inactive)
ABCA3 (UniProt Q99758)	0.196 (inactive)
AFG1L (UniProt Q8WV93)	0.01 (inactive)

Target	log2 fold change
BRD8 isoform 2 (UniProt Q9H0E9)	-0.039 (inactive)
ASS1 (UniProt P00966)	-0.063 (inactive)
APOBEC3G (UniProt Q9HC16)	0.019 (inactive)
ATF7 isoform 6 (UniProt P17544)	-0.033 (inactive)
AIFM2 (UniProt Q9BRQ8)	-0.024 (inactive)
ASB6 (UniProt Q9NWX5)	0.031 (inactive)
ABITRAM (UniProt Q9NX38)	0.03 (inactive)
AIF1 (UniProt P55008)	-0.102 (inactive)
ALKBH4 (UniProt Q9NXW9)	-0.016 (inactive)
BRD3 (UniProt Q15059)	-0.339 (inactive)
ARHGAP4 isoform 2 (UniProt P98171)	-0.466 (inactive)
ALDH9A1 (UniProt P49189)	0.05 (inactive)
ALDH6A1 (UniProt Q02252)	-0.038 (inactive)
APOH (UniProt P02749)	-0.203 (inactive)
AGAP3 isoform 4 (UniProt Q96P47)	0.199 (inactive)
ANK2 (UniProt Q01484)	0.031 (inactive)
AAMP (UniProt Q13685)	-0.006 (inactive)

The targets below were run with CC[C@@H]1C(=O)N(C)c2cnc(Nc3ccc(C(=O)NC4CCN(C)CC4)cc3OC)nc2N1C1CCCC1 in the same assay as above.
Method in brief: as §1

Target	log2 fold change
ABHD17A isoform 2 (UniProt Q96GS6)	-0.072 (inactive)
ARFGAP2 (UniProt Q8N6H7)	-0.052 (inactive)
ACTBL2 (UniProt Q562R1)	-0.121 (inactive)
AMD1 (UniProt P17707)	0.061 (inactive)
BRD4 (UniProt O60885)	1.89 (active)
ANXA5 (UniProt P08758)	-0.084 (inactive)
BTBD6 (UniProt Q96KE9)	0.017 (inactive)
BYSL (UniProt Q13895)	-0.009 (inactive)
ALDH2 isoform 2 (UniProt P05091)	0.183 (inactive)
ARRDC1 (UniProt Q8N5I2)	-0.063 (inactive)
BRIP1 (UniProt Q9BX63)	-0.067 (inactive)
ABCA3 (UniProt Q99758)	-0.155 (inactive)
AFG1L (UniProt Q8WV93)	0.047 (inactive)
BRD8 isoform 2 (UniProt Q9H0E9)	0.036 (inactive)
ASS1 (UniProt P00966)	0.02 (inactive)
APOBEC3G (UniProt Q9HC16)	0.267 (inactive)
AIFM2 (UniProt Q9BRQ8)	0.002 (inactive)
ASB6 (UniProt Q9NWX5)	0.047 (inactive)
APAF1 (UniProt O14727)	-0.123 (inactive)
ABITRAM (UniProt Q9NX38)	0.033 (inactive)
ALKBH4 (UniProt Q9NXW9)	-0.064 (inactive)
BRD3 (UniProt Q15059)	1.63 (active)
ADD3 isoform 2 (UniProt Q9UEY8)	0.021 (inactive)
ARHGAP4 isoform 2 (UniProt P98171)	-0.044 (inactive)
ALDH9A1 (UniProt P49189)	-0.035 (inactive)
ALDH6A1 (UniProt Q02252)	0.06 (inactive)
APOH (UniProt P02749)	-0.397 (inactive)
AGAP3 isoform 4 (UniProt Q96P47)	0.154 (inactive)
ANK2 (UniProt Q01484)	0.049 (inactive)
AAMP (UniProt Q13685)	0.072 (inactive)
